Screening data (PubChem BioAssay)
A selection: hits, their analogues and other compounds. The true share with any hit is near 12%.
Sfp PPTase inh = inhibitors of Bacillus subtilis Sfp phosphopantetheinyl transferase | Biochemical Sfp PPTase activity, qHTS | Potency, µM, without a hit: largest response in the series, negative = inhibition, most hits filed as inhibitors | hit rate 3.5% among 310,000 | AID 1490;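 also: the enzyme is Sfp with the accession as filed and its product quenches rhodamine fluorescence; 0% = enzyme reaction without inhibitor and -100% = no enzyme wells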
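Sfp 15 nM + cpd, 15 min RT; start w/ rhodamine-CoA 5 uM, BHQ-2-YbbR 12.5 uM (final); 50 mM Hepes pH 7.6, 10 mM MgCl2, 0.01% NP-40, 0.01% BSA; read 525/598 nm at 0 and 30 min.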
HP1b chromo inh = HP1-beta chromodomain-methylated histone interaction inhibition. P83916. hit rate 0.56% among 390,000. AlphaScreen HP1-beta / biotin-H3K9me3 peptide binding. Potency, µM (series often up to 114 µM), inactives show at the highest dose activity change, negative = inhibition, most hits filed as inhibitors; also: nearly all actives have a fitted effect of over 70% in size
Target sequence (P83916 whole entry, looked up): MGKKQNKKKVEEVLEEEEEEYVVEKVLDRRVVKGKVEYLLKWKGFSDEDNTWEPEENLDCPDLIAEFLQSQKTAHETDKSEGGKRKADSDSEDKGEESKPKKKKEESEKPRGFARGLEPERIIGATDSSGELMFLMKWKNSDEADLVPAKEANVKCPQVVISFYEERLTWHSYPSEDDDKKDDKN
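Compound inhibition of the preformed complex between 50 nM HP1-beta and 50 nM biotinylated H3K9me3 peptide was read by AlphaScreen. Buffer was PBS pH 7.4 with 0.01% Tween-20. Incubations ran 30 min at room temperature, with 10 ug/mL donor/acceptor beads.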
JMJD2A Tudor inh = blocks the human JMJD2A Tudor domain; Potency, µM (series often up to 114 µM), without a hit: at the top dose activity change, negative = inhibition, hits mostly inhibitors; AlphaScreen JMJD2A-Tudor / H3K4me3 peptide binding; hit rate 4.4% among 390,000; O75164; also: % is scaled to controls: 0 for no effect and ±100 for the full control effect; nearly all actives have a fitted effect of over 50% in size
G9a block = inhibitors of human histone lysine methyltransferase G9a; G9a H3K9 monomethylation, AlphaScreen, 2 h; hit rate 8.8% among 350,000; Potency, µM (doses to about 102 µM), for inactives: top-dose activity, negative = inhibition, actives largely listed as inhibitors; Q96KQ7; also: % is scaled to controls: 0 for no effect and ±100 for the full control effect; nearly all actives have a fitted effect of over 75% in size
Target sequence (Q96KQ7 913-1193 limits assumed): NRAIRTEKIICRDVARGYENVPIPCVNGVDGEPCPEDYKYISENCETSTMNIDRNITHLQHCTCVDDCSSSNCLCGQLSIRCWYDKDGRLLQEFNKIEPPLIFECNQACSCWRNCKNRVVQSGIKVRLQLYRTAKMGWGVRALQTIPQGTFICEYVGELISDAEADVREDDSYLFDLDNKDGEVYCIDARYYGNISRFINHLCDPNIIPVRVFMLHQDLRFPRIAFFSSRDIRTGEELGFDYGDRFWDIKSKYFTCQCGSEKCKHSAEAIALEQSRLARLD
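Enzyme 20 nM + cpd, 15 min RT; add b-H3K9 pep 500 nM / SAM 20 uM; 2 h RT; anti-H3K9me1 Ab 0.5 ug/mL + SA donor / anti-rabbit acceptor beads 20 ug/mL each, 10 min; AlphaScreen read.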
BAZ2B inh = blocks human BAZ2B | Q9UIF8 | AlphaScreen BAZ2B-H3K14Ac peptide displacement | Potency, µM (titrated, usually from 114 µM), inactives show at the top dose activity change, negative = inhibition, usual class: inhibitors | hit rate 4.4% among 360,000 | AID 504333; also: % is scaled to controls: 0 for no effect and ±100 for the full control effect; nearly all actives have a fitted effect of over 60% in size
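AlphaScreen displacement: compounds (up to 110uM) incubated 30 min at room temperature with a preformed 50 nM BAZ2B/50 nM biotinylated H3K14Ac peptide complex in PBS pH 7.4 with Tween-20. Donor and acceptor beads at 10 ug/mL final added, 20 min light-protected before reading.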
Numbers without * were called inactive; ? = inconclusive; / = no result given; ! = a repeat was not active; [ ] = dose if it differs, or a comment. Calls follow the shape of the dose curve; as a rule, active = well fitted curve in the direction sought with a large enough effect; inconclusive = small, poorly fitted or top-dose-only effect, or another doubt; inactive = no such curve, though single readings can be large; an effect the other way counts as inactive or inconclusive. Potency is read from the fitted curve at half-maximal effect.

SMILES	Sfp PPTase inh	HP1b chromo inh	JMJD2A Tudor inh	G9a block	BAZ2B inh
O=C(O)c1cccc(Nc2nc3ccccc3nc2NS(=O)(=O)c2ccccc2)c1	/	20%	7%	/	/
Cc1cc(=O)oc2cc(OCC(=O)N3CCCC3)ccc12	/	30%	-6%	/	/
COc1cc(OC)cc(C(=O)Nc2cccc(-c3cn4ccsc4n3)c2)c1	/	0%[57 µM]	?	-24%[59 µM]	71µM*
Cc1ccc(CC(=S)N2CCOCC2)cc1	35µM*	-20%	-6%	8.9µM*	5%
Cc1ccc(-c2nc3ncccn3c2Nc2ccc3c(c2)OCCO3)o1	45µM*	-19%	?	?	?
COc1cc(OC)cc(C(=O)NCC(=O)NCCN2C(=O)S/C(=C\c3ccc4c(c3)OCO4)C2=O)c1	/	36%	-20%	/	/
CCc1cccc(NC(=O)CSc2nnc(Cc3ccc(OC)cc3)c(=O)[nH]2)c1	/	6%	3%	50µM*	9%
O=C(O)CCN1Cc2ccccc2C1=O	11%	5%	?	50µM*	?
CCOCc1c(C(=O)NC2CCCCCC2)oc2ccccc12	-11%	51%	-1%	49%	12%
O=C1Cc2ccccc2C(=O)N1Cc1ccccc1	17%	33%	-6%[11.4 µM]	50µM*	-33%
Cc1ccc(S(=O)(=O)N(C)C)cc1NC(=S)NNC(=O)C1CC1	5%	21%	-11%	1%[59 µM]	-20%
NC(=O)c1ccc(SCC(=O)OCC(=O)NCC2CCCCC2)c([N+](=O)[O-])c1	/	14%	-6%	45µM*	8%
O=C(Nc1ccc(N2CCOCC2)c(Cl)c1)c1ccc(Cl)cc1	-5%	3%	-29%	-21%[59 µM]	-33%
COC(=O)c1c(NC(=O)Cc2ccccc2)sc2c1C(C(=O)OC)CC2 (stereo not drawn)	79µM*	-8%	-13%	40µM*	?
Cc1ccc(C(=O)NC(C)CCc2ccccc2)cc1S(=O)(=O)N1CCOCC1 (stereo not drawn)	/	27%	-6%	/	/
COc1ccc(Nc2c(-c3ccccn3)nc3ccc(Cl)cn23)cc1	/	43%	?	40%[59 µM]	1.6µM*
NC(=O)C1CCN(C(=O)CSc2ccsc2[N+](=O)[O-])CC1	9%	23%	-22%	?	-21%
CCCNC(=S)NCCN1CCCCC1	?	-27%	40µM*	8.9µM*	?
CCS(=O)(=O)Nc1ccc2c(c1)OCO2	16%	-12%	-8%[11.4 µM]	8%	-14%
O=S(=O)(c1ccccc1)c1nc(-c2cccs2)oc1SCc1ccccc1Cl	/	42%	9%	-25%[59 µM]	-10%
CCOC(=O)c1[nH]c(Cc2[nH]c(C(=O)OCC)c(C)c2CCC(=O)OC)c(CCC(=O)OC)c1C	56µM*	-26%	40µM*	40µM*	?
CCN(CC)CCCN=C1N[C@@H](c2ccccc2)C(C(=O)OC)=C(C)N1CC	-5%	16%	32µM*	40µM*!	79µM*
CCN(CC)CCNC(=O)c1cc(-c2ccco2)nc2ccccc12	-10%	-2%	63µM*	32µM*	-29%
Cc1cccc(CCNS(=O)(=O)c2cc3c(cc2C)NC(=O)CO3)c1	0%	44%	-7%	/	1%
O=C(Nc1ccccc1)c1ccc(-c2ccccc2C(F)(F)F)o1	-20%	82%	13%	45µM*	7%
SMILES	Sfp PPTase inh	HP1b chromo inh	JMJD2A Tudor inh	G9a block	BAZ2B inh
C=CCNC(=S)N/N=C(\C)c1ccccn1	79µM*	31%	45µM*	-2%	4.5µM*
CCOC(=O)c1nn(-c2ccc(C)c(C)c2)c(=O)c(C#N)c1C	9%	29%	-27%	45µM*	-38%
Fc1cccc(Cl)c1/C=N/Nc1ccccn1	8%	28%	-8%	-11%	-12%
CCOc1ccc(S(=O)(=O)N2CCC(n3c(C)nc4cccnc43)CC2)cc1	/	47%	-20%	-33%[59 µM]	-19%
Cc1cnc(C(=O)NC2CCSc3ccccc32)cn1 (stereo not drawn)	4%	57%	-5%	45µM*	-26%
CCn1ncc(Cl)c1C(=O)NC(=S)Nc1c(C)cc(C)cc1[N+](=O)[O-]	-11%	-4%	?	6%[59 µM]	?
C/C(=N\Nc1ccc(Cl)c(C(=O)O)c1)c1cccc2ccccc12	-10%	79µM*	56µM*	10µM*	?
CC(=O)Nc1ccc(/C(C)=N\NC(=O)c2ccc(-c3ccccc3)cc2)cc1	-22%	/	/	/	-15%
COc1ccc(S(=O)(=O)Nc2nnc(Cc3ccc(OC)c(OC)c3)s2)cc1	50µM*	-3%	-21%	-49%	0%
CSc1nc(=O)[nH]c2nc[nH]c12	/	11%[57 µM]	-5%[57.1 µM]	/	/
Clc1ccccc1OCCCCn1ccnc1	10%	11%	-23%	4%[59 µM]	-4%
O=C(NNC(=O)c1cccnc1SCc1cccc([N+](=O)[O-])c1)c1cccnc1	2%	50%	8%	35µM*	-1%
CCN1CCN(C(=O)C2CCN(c3nnc(-n4c(C)ccc4C)s3)CC2)CC1	9%	30%	-23%	?	0%
CN(C)CCCNC(=O)CCc1ncc(C(F)(F)F)cc1Cl	12%	6%	-5%	8%	1%
COc1cc(/C=C2\SC(=S)N(Nc3ncc(C(F)(F)F)cc3Cl)C2=O)ccc1O	?	?	?	40µM*	35µM*
COc1ccc(NS(=O)(=O)c2ccc(N3CCCC3)c(NC(=S)Nc3cccc(C)c3C)c2)cc1	13µM*	?	56µM*	1.3µM*	?
O=C(O)CCCN1C(=O)NC2NC(=O)NC21 (stereo not drawn)	11%	59%	-15%	5%[12.7 µM]	?
COc1ccc(CN2CCNC(=O)C2CC(=O)N(C)CC2CCOCC2)cc1C (stereo not drawn)	14%	29%	-17%	79µM*	-23%
O=C(COc1ccc(Br)cc1Cl)N1CCN(c2ncccn2)CC1	/	28%	-19%	-1%[2.33 µM]	13%
CN1/C(=C\C(=O)COC(=O)c2nccnc2N)C(C)(C)c2ccccc21	/	14%	-17%	-9%[0.501 µM]	-33%
COC(=O)C(C)Sc1nnc2n(-c3cccc(C)c3)c(=O)c3c4c(sc3n12)CCCC4 (stereo not drawn)	-9%	32%	-22%	25µM*	3%
S=c1[nH]nc(-c2ccc(Cl)cc2)n1/N=C/c1cccs1	-10%	19%	-19%	/	-10%
Cc1cc(Nc2ccc(Cl)cc2)nc(NCc2ccccc2)n1	20µM*	-7%	?	-16%[59 µM]	?
COc1ccc(Cl)cc1-c1nc(SCC(=O)N(C)C)n[nH]1	18%	28%	-22%	-3%	13%
COCCn1c(=O)sc2ccccc2c1=O	7%	3%	14µM*	2%	0%
CN1CCN(Cc2cccc(Oc3ccc(Cl)cc3)c2)CC1	10%	11%	-21%	?	-10%
